Experimental findings from PMC4336329 (PLoS ONE, 2015) are described below.

The whole screen tested about 310,000 compounds, of which about 14,000 (4.5%) showed an effect of 50% or more. The effect is printed as a negative number. For the sample, strong results were picked, then their nearest neighbours and some compounds at random.
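Also: peak tail current of the secondary pulse compared with the same well before compound.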

The target of the assay is human ether-à-go-go-related gene (hERG) potassium channel (human, UniProt Q12809). As to the kind of experiment: primary screen, population patch clamp on CHO cells stably expressing hERG; higher = less effect of the substance.
human ether-à-go-go-related gene (hERG) potassium channel, sequence (Q12809 whole entry, looked up): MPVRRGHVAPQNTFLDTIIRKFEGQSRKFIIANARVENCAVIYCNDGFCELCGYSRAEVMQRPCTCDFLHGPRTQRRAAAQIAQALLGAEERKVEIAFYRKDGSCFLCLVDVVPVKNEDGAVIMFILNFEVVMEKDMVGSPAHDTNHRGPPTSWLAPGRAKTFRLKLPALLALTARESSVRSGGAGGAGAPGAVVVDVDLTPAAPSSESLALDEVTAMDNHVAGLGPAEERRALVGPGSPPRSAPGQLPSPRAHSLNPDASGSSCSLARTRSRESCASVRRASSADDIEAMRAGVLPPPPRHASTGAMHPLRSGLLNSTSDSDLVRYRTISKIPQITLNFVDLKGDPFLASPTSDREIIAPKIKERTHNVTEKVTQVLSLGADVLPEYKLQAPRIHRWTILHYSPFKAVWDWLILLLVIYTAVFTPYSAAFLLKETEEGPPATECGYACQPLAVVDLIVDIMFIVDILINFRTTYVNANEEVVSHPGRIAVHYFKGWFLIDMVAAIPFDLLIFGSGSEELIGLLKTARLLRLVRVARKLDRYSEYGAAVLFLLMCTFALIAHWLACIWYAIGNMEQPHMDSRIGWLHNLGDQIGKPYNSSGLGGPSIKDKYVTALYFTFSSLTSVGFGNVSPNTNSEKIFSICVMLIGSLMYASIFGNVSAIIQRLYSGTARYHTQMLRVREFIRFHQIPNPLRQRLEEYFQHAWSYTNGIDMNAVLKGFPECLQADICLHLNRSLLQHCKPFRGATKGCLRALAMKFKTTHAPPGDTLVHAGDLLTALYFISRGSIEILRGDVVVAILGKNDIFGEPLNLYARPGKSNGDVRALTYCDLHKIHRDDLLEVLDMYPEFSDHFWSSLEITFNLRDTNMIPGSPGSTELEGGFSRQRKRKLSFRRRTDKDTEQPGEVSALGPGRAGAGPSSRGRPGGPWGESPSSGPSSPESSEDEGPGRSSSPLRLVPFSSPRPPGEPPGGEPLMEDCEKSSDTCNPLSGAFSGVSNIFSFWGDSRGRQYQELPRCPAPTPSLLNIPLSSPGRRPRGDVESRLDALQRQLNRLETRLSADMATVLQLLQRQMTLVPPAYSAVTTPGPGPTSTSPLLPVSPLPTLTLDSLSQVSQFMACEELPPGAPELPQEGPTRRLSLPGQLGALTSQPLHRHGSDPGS
Regarding `O=C(O)C(CCCCN1C(=O)C2C3C=CC(C3)C2C1=O)N1C(=O)C2C3C=CC(C3)C2C1=O` (stereo not shown), the “hERG current change (%, negative = inhibition) at 10uM” value was determined as 2.41%.
On to `COCc1cc(=O)[nH]c(Sc2c(-c3ccccc3)c3ccc(Cl)cc3[nH]c2=O)n1`, for which the “hERG current change (%, negative = inhibition) at 10uM” value is recorded as 20.4%.
To `O=c1c2ccccc2[nH]c(=S)n1CCCN1CCN(C2CCCCC2)CC1` belongs -53.9%; to `Cc1ccc(C)c2[nH]c(=O)c(CN(Cc3ccco3)S(=O)(=O)c3ccc4c(c3)OCCO4)cc12`, 9.44%.
To `Cc1ccc(C(=O)NCC(=O)OCCCn2c(=O)[nH]c3ccccc32)cc1` belongs -14.8%; to `COc1ccc(NC(=O)CCC(=O)Nc2ccc3nc(N4CCOCC4)cc(C)c3c2)c(OC)c1`, 16.5%.
To `O=C(O)CCc1ccc(-c2cccs2)n1NC(=O)c1cccs1` belongs 22.3%; to `Cc1nn(-c2ccccn2)c2c1C(c1ccncc1)C1=C(CC(C)(C)CC1=O)N2` (stereo not shown), -50.8%.
Consider `C/C=C(/C)C(=O)Nc1cccc(C2=NOC3(C2)C[C@@H](C(N)=O)N(C(=O)CCCCC)C3)c1` (stereo partly shown), for which the “hERG current change (%, negative = inhibition) at 10uM” value is listed as -40.1%.
As for `CSc1nc(N)nc(C(C)C)n1`, the “hERG current change (%, negative = inhibition) at 10uM” value is recorded as -5.59%.
The value for `Cc1ccc(N(Cc2ccc(C(=O)NCCSc3ccccn3)cc2)S(C)(=O)=O)cc1C` was -4.82%; that for `CCOC(=O)c1ccc2c(c1)nc(-c1ccc(F)cc1)c1nccn12` was 5.55%; that for `Cc1ccc(C(=O)N2CCN(c3ccc(F)cc3)CC2)cc1S(=O)(=O)N1CCCCC1` was -54%.
Take `O=C(NCCCN1CCOCC1)c1cc(-c2ccc(Br)cc2)on1`: the “hERG current change (%, negative = inhibition) at 10uM” value was -58.6%.
The value for `CCOC(=O)c1cnc2c(Cl)cccc2c1NCCN1CCOCC1` was -15.3%; that for `Cc1ccc(C)c2c1N(Cc1ccccc1)C(=O)C21OCCO1` was -21.8%; that for `O=C(COc1ccc(F)cc1)N(Cc1ccco1)C1CCS(=O)(=O)C1` (stereo not shown) was -28.4%.
For the compound `CCc1cccc(CC)c1NC(=O)CN1C2CCCC1CC(NC(=O)Nc1cccc(OC)c1)C2` (stereo not shown), the “hERG current change (%, negative = inhibition) at 10uM” value is given as -7.7%.
Turning to `COc1ccc(-c2nc3ccc(N4CCN(C)CC4)cc3c(=O)[nH]2)cc1`, the “hERG current change (%, negative = inhibition) at 10uM” value is 8.45%.
In the case of `O=C(N/N=C\c1ccc(Cl)s1)c1ccc(Cn2cccn2)o1`, the “hERG current change (%, negative = inhibition) at 10uM” value is recorded as -57.2%.
To `COc1ccccc1CNc1ncnc2cc(OC)c(OC)cc12` belongs -32%; to `Cc1nn(CCOc2ccccc2)c(=O)n1-c1ccc(Cl)cc1`, -3.66%.
The value for `CC(=O)c1ccc(-n2cc(C#N)c(=O)[nH]c2=O)cc1` was 18.9%.
On to `CC1(c2ccccc2)NC(=O)N(CC(=O)Nc2cc(S(=O)(=O)N3CCOCC3)ccc2Cl)C1=O` (stereo not shown), for which the “hERG current change (%, negative = inhibition) at 10uM” value was found to be -7.82%.
Consider `c1ccc(Nc2c(-c3ccco3)nc3ccccn23)cc1`, for which the “hERG current change (%, negative = inhibition) at 10uM” value worked out at 9.75%.
Regarding `Cc1ccc(CSCc2ccc(C(=O)NC3CCCC3)o2)cc1`, the “hERG current change (%, negative = inhibition) at 10uM” value was -18.2%.
As for `c1cnc2ccc(C(c3nnnn3C3CCCC3)N3CCSCC3)cc2c1` (stereo not shown), the “hERG current change (%, negative = inhibition) at 10uM” value is -3.72%.
As for `CN(CC(=O)Nc1ccc(Cl)cc1)C(=O)COc1ncnc2ccccc12`, the “hERG current change (%, negative = inhibition) at 10uM” value is -8.52%.
The value for `Cn1ccc(NC(=O)c2ccc(Cl)cc2Cl)n1` was 7.79%; that for `COc1ccc(CCNC(=O)c2cccc3c2C(=O)N(C2CCCCC2)C3)cc1OC` was -24.1%; that for `O=C1NC(=O)C(CCc2ccncc2)(CCc2ccccn2)C(=O)N1c1ccc(Br)cc1` (stereo not shown) was -75.6%.
To `O=C(Nc1c2c(nn1-c1ccccc1)CS(=O)C2)c1ccc(Br)o1` (stereo not shown) belongs 1.07%; to `Cc1ccc(Cn2c(SCCN3CCCCC3)nc3c2c(=O)n(C)c(=O)n3C)cc1`, -75.4%; to `COc1ccc(S(=O)(=O)N2CCN(C/C=C/c3ccccc3)CC2)cc1NC(C)=O`, -77.9%.
The value for `COc1ccc(NC(=O)CSCc2ccc([N+](=O)[O-])cc2)cc1OC` was -17.5%; that for `Cc1ccc(NC(=O)/C=C/c2ccc3c(c2)OCO3)cc1S(=O)(=O)N1CCOCC1` was -13%.
For the compound `CNC(=O)c1cc(-c2ccc(Cl)cc2)n(-c2ccccc2)n1`, the “hERG current change (%, negative = inhibition) at 10uM” value is listed as 4.41%.
To `COc1cccc(/C=N/NC(=O)c2ccc(N3CCCC3=O)cc2)c1` belongs -19.8%.
To `O=C1COc2ccc(C(=O)CSc3nnc(NCc4ccccc4)s3)cc2N1` belongs -9.48%.
On to `Cc1cccc(NC(=O)c2ccc3nc(N4CCOCC4)sc3c2)c1C`, for which the “hERG current change (%, negative = inhibition) at 10uM” value is recorded as -34.7%.
Turning to `Cc1c(NC(=O)CSc2nnnn2-c2ccc(C(=O)O)cc2)c(=O)n(-c2ccccc2)n1C`, the “hERG current change (%, negative = inhibition) at 10uM” value is recorded as 20.8%.
The value for `COc1ccc(CN(CC(=O)NCc2ccccc2)C(=O)CCC(=O)Nc2ccccn2)cc1` was -21.1%; that for `CC1(C)C2CC=C(CN3CCC(O)CC3)C1C2` (stereo not shown) was -7.45%; that for `CCOC(=O)C1CCCN(CC(O)COCc2ccc3c(c2)OCO3)C1` (stereo not shown) was -23.5%.
The value for `O=C(CN1CCN(C(=O)c2ccccc2)CC1)Nc1ccccc1` was -20.1%.
Take `O=C(C(=O)N1CCCC1)c1c[nH]c2ccccc12`: the “hERG current change (%, negative = inhibition) at 10uM” value is 7.14%.
The value for `C#CCN(Cc1ccco1)C(=O)c1ccc(OC2CCN(Cc3ccccn3)CC2)cc1` was -66.9%; that for `CCOC(CNC(=O)c1ccc2c(c1)ncn2-c1cccc(F)c1)OCC` was -17.3%; that for `CCC1(c2ccccc2)NC(=O)N(CC(=O)NC2(C#N)CCCCC2)C1=O` (stereo not shown) was 2.94%.
For the compound `CC(C)c1ccc(NC(=O)C2C3C=CC4(O3)C2C(=O)N(CCCN2CCOCC2)C4C(=O)NC2CCCCC2)cc1` (stereo not shown), the “hERG current change (%, negative = inhibition) at 10uM” value is listed as 19.9%.
The value for `O=C(Cn1ncc2c1-c1ccccc1OC2)N1CCN(Cc2ccc3c(c2)OCO3)CC1` was -61.3%; that for `O=S(=O)(NCC(c1cccnc1)N1CCc2ccccc2C1)c1ccccc1` (stereo not shown) was 10.3%; that for `CC/C(=N\NC(=S)Nc1ccc(OC)cc1)c1ccc(OC(F)F)cc1` was -4.32%.
For `Cc1cc(C)c2nc(N(CCCN(C)C)C(=O)C3=COCCO3)sc2c1.Cl`, the “hERG current change (%, negative = inhibition) at 10uM” value is listed as -65.9%.
To `O=C(Nc1ccccc1N1CCN(c2ccccc2)CC1)c1ccccc1F` belongs 8.96%; to `O=C(Nc1ccc(Cl)cc1)N(Cc1cccnc1)Cc1ccco1`, -63.9%; to `Cc1ccc(/C(N)=N/OC(=O)c2ccc3ccccc3c2)cc1`, 0.62%.
Turning to `CCCN1CCN(CCCNC(=O)Cn2cc3c(n2)CCCC3)CC1`, the “hERG current change (%, negative = inhibition) at 10uM” value was -7.41%.
On to `Cc1cccc(N2CCN(C(=O)CC(NC(=O)c3ccccc3)c3ccccc3)CC2C)c1` (stereo not shown), for which the “hERG current change (%, negative = inhibition) at 10uM” value is reported as -47.1%.
As for `O=C1c2ccccc2C(=O)N1CCc1csc(-c2cccc(F)c2)n1`, the “hERG current change (%, negative = inhibition) at 10uM” value was -22.5%.
The value for `Cc1ccc(S(=O)(=O)NC(CC(=O)NCc2ccco2)c2ccco2)cc1` (stereo not shown) was -0.749%.
To `O=C1Nc2ccccc2/C1=C/c1cnc(-c2ccccc2)[nH]1` belongs 26.2%; to `COc1ccc(CCn2c(=N)c(C(=O)NCCN3CCOCC3)cc3c(=O)n4ccccc4nc32)cc1OC`, -32.5%.
For `COc1ccccc1NS(=O)(=O)c1ccc2oc(SC)nc2c1`, the “hERG current change (%, negative = inhibition) at 10uM” value stood at 2.84%.
Consider `O=C(CCN1C(=O)c2ccccc2C1=O)N1CCN(Cc2ccc(Cl)cc2Cl)CC1`, for which the “hERG current change (%, negative = inhibition) at 10uM” value is on record as -53.4%.
For `O=C(CSc1nc2ccc(Cl)cc2[nH]1)NCc1ccco1`, the “hERG current change (%, negative = inhibition) at 10uM” value was -51.8%.
As for `CCC(C)NC(=O)CSc1nc2ccccc2c(=O)n1CCCN1CCCCC1` (stereo not shown), the “hERG current change (%, negative = inhibition) at 10uM” value was -13.8%.
In the case of `CC(=O)c1ccc(OCCCC(=O)N2CCN(S(=O)(=O)c3ccc(C)cc3C)CC2)cc1`, the “hERG current change (%, negative = inhibition) at 10uM” value was -40.8%.
On to `CCCCn1c(=O)[nH]c(=O)c2c1nc(-c1ccc(-c3ccccc3)cc1)n2C`, for which the “hERG current change (%, negative = inhibition) at 10uM” value is on record as 20.2%.
To `O=C(CNC(=S)N(CCCN1CCOCC1)Cc1cccs1)NC1CCCCCCC1` belongs -61.1%.
With `CC(C)Nc1ccc(Cl)cc1[N+](=O)[O-]`, the “hERG current change (%, negative = inhibition) at 10uM” value is 14.3%.
The value for `COc1ccc(C(=O)Nc2ccc([N+](=O)[O-])cn2)cc1OC` was -22.6%.
The value for `C[N+]1(CC(=O)OCCCC2CCCCC2)CCCC1.[I-]` was -8.31%; that for `CCCCCCCCN1[C@@H](CC(=O)O)c2cc(F)ccc2S1(=O)=O` was 7.81%; that for `O=[N+]([O-])c1ccc(OCC(O)CN2CCN(c3ccccc3F)CC2)cc1` (stereo not shown) was -75.3%.
Consider `Cc1ccc(CNC(=S)Nc2ccc(C)c([N+](=O)[O-])c2)cc1`, for which the “hERG current change (%, negative = inhibition) at 10uM” value is reported as 17.5%.
In the case of `COc1ccc(CNC(=O)C2(CC3CC(c4ccccc4)=NO3)CCN(C(=O)OC(C)(C)C)CC2)cc1` (stereo not shown), the “hERG current change (%, negative = inhibition) at 10uM” value is listed as -30.5%.
In the case of `Cc1ccc(CN(C)C(=O)c2ccccc2Sc2ccccc2C#N)cc1`, the “hERG current change (%, negative = inhibition) at 10uM” value is listed as 23.4%.
As for `Cc1cc(NC(=O)CCC(=O)N(Cc2ccccc2)C(C(=O)NC2CCCC2)c2ccco2)no1` (stereo not shown), the “hERG current change (%, negative = inhibition) at 10uM” value was determined as -21.8%.
`COC(=O)c1ccc(COc2ccccc2/C=C(\C#N)C(=O)Nc2ccc(C)cc2C)cc1`: the “hERG current change (%, negative = inhibition) at 10uM” value was determined as -11.1%.
The value for `C[C@H](NC(=O)N1CCn2c1nc1ccccc12)C(=O)NCc1ccccc1` was -13.6%; that for `COC(=O)c1ccccc1S(=O)(=O)Nc1ccc(OC)nc1` was -0.17%.
The value for `O=C(/C=C/c1ccc(-c2ccccc2[N+](=O)[O-])o1)c1ccccc1` was 18.4%.
To `O=C(CN(Cc1ccccc1Cl)C(=O)c1csnn1)NCc1ccccc1` belongs -24%.
For the compound `CC(=O)c1cccc(NC(=S)NC(=O)c2ccccc2Br)c1`, the “hERG current change (%, negative = inhibition) at 10uM” value is listed as 10.9%.
To `O=C(CSCc1ccccc1Br)N/N=C/c1ccc(OCC(=O)N2CCCCC2)cc1` belongs -15.9%.
The value for `CN(C)c1ccc(N2C(=NC(=O)C3CCCO3)SC3CS(=O)(=O)CC32)cc1` (stereo not shown) was 11.1%.
To `CC(NC(=O)c1cccc(S(=O)(=O)N2CCN(Cc3ccccc3)CC2)c1)c1ccc(Br)cc1` (stereo not shown) belongs -17.6%.
Regarding `CCN(CC)CCSc1nnc2c3cc(C)ccc3n(Cc3ccccc3)c2n1`, the “hERG current change (%, negative = inhibition) at 10uM” value is on record as -79.1%.
The value for `CN(CCOc1ccccc1)C(=O)c1cc(S(=O)(=O)N2CCCCC2)ccc1Cl` was -42.7%.
`CC(C)Cc1nnc(NC(=O)CCC(=O)N2CCN(c3ccc([N+](=O)[O-])cc3)CC2)s1`: the “hERG current change (%, negative = inhibition) at 10uM” value is reported as -72.3%.
`COC(=O)C1=CN(CC2CCCO2)C=C(C(=O)OC)C1c1ccccc1C(F)(F)F` (stereo not shown): the “hERG current change (%, negative = inhibition) at 10uM” value is given as 8.49%.
The value for `Cc1ccc(NC(=O)c2ccc3nc(N4CCOCC4)sc3c2)c(Cl)c1` was 6.14%; that for `O=C(CSc1ccc2nnc(-c3cccnc3)n2n1)N1CCOCC1` was -25%; that for `O=C(c1cccs1)N1CCCC(N2CCN(c3ccc(F)cc3)CC2)C1` (stereo not shown) was -65.7%.
The value for `COc1ccc(CN2CCN(C3CCSCC3)CC2CCO)c(C)c1C` (stereo not shown) was -51.1%.
The value for `CN(C)N1C(N)=C(C#N)C(c2cccnc2)C2=C1CCCC2=O` (stereo not shown) was -9.73%.
